Assay in all cases: DAPPL (digital affinity profiling via proximity ligation, sequencing); 10 mM Tris-HCl pH 7.5, 50 mM NaCl, 1 mM DTT, 4% glycerol, room temperature, 30 min; GST-TFs on glutathione beads, 16-mer random dsDNA library, 0.1% formaldehyde crosslink after washing; high values mean tight binding
In one test the target is T1, FLI1 (Homo sapiens, UniProt Q01543 1-452).
T1 sequence: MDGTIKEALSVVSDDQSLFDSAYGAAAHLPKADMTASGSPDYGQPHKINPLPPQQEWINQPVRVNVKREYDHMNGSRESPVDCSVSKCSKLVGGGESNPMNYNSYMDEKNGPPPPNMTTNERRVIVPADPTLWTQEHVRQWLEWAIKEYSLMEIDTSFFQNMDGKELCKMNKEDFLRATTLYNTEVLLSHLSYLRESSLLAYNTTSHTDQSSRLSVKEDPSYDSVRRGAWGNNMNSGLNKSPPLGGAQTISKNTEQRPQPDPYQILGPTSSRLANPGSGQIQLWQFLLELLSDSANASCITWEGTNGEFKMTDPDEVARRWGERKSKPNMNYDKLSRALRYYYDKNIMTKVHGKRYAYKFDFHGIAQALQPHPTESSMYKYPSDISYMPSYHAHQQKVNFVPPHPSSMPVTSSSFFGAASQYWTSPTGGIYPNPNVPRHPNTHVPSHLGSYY
The conditions noted are these: protein: recombinant; tags: N-terminal GST; dsDNA, one strand shown. The method in brief: (§1)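 Pools were built from human transcription factors expressed in yeast as GST fusions, captured on glutathione beads and DNA-barcoded, along with a tag-only sample. Incubation with 200 nmole of a 16-mer random double-stranded DNA library lasted 30 min at room temperature in Tris/NaCl/DTT/glycerol buffer, and was followed by washing, 0.1% formaldehyde crosslinking, proximity ligation, PCR amplification and Illumina NextSeq500 sequencing. Binding signal is the quotient of each hexamer's read frequency for a factor and its frequency for the tag-only sample.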

The target of another test is T2, ELK1 (Homo sapiens, UniProt P19419 1-428).
T2 sequence: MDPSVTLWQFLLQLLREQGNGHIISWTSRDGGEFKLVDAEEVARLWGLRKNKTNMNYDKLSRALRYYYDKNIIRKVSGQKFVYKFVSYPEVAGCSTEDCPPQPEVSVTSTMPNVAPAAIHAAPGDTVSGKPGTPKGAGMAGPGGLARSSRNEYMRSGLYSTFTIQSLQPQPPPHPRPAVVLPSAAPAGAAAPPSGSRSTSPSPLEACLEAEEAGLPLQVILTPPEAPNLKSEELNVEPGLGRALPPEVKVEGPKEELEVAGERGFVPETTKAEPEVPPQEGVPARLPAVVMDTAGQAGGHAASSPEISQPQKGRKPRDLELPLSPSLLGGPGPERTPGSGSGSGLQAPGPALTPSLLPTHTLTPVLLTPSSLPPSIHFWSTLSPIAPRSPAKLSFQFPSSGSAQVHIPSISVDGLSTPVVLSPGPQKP
The conditions noted are these: protein: recombinant; tags: N-terminal GST; dsDNA, one strand shown. The method in brief: as §1

A further test has as its target T3, GABPA (Homo sapiens, UniProt Q06546 1-454).
T3 sequence: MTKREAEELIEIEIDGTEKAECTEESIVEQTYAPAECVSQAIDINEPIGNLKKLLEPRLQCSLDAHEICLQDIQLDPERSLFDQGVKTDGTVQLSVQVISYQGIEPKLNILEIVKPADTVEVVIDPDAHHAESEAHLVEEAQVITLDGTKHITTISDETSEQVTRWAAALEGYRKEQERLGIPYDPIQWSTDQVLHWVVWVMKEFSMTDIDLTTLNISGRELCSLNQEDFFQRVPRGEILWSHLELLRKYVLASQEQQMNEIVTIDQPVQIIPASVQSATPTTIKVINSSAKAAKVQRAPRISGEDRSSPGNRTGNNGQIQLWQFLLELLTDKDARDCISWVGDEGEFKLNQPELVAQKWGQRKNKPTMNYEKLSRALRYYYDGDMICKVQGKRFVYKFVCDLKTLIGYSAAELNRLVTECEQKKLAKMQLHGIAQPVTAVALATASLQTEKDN
Conditions: protein: recombinant; tags: N-terminal GST; dsDNA, one strand shown. The method in brief: as §1

In the next test the target is T4, ERG (Homo sapiens, UniProt P11308 1-479).
T4 sequence: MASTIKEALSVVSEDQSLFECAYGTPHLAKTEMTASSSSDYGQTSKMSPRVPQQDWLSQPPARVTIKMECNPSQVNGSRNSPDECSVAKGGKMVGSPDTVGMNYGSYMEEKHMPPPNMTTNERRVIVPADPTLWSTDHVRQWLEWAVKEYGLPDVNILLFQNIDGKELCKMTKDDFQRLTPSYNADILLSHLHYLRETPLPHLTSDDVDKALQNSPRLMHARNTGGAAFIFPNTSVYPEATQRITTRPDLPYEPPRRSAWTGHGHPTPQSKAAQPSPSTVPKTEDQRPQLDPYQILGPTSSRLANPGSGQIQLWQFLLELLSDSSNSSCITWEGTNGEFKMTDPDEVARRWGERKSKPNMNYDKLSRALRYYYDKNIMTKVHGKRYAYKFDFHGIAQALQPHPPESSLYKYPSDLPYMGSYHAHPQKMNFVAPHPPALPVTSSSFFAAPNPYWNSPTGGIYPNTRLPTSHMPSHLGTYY
Conditions: protein: recombinant; tags: N-terminal GST; dsDNA, one strand shown. The method in brief:
as §1

Another test deals with ELF1 (Homo sapiens, UniProt P32519 1-619). Conditions: protein: recombinant; tags: N-terminal GST; dsDNA, one strand shown. The method in brief: as §1
ELF1, sequence (P32519 whole entry): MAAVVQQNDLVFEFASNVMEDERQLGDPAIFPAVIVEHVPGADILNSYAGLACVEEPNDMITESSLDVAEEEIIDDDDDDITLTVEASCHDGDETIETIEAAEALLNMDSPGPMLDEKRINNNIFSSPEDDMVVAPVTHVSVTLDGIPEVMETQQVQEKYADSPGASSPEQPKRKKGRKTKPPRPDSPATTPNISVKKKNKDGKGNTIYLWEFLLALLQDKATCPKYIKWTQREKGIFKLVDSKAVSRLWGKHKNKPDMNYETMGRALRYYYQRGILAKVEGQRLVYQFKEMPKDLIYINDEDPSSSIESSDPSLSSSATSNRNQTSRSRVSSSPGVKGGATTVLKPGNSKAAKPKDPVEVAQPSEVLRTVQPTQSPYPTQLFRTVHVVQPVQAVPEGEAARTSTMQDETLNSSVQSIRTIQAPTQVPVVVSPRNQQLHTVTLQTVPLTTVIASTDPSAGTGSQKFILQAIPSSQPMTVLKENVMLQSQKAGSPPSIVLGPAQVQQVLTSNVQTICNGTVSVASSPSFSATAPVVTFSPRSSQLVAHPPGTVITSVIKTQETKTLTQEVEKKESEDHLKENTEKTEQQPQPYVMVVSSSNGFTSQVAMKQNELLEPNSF
A further test concerns the target T5, EHF (Homo sapiens, UniProt Q9NZC4 1-300).
T5 sequence: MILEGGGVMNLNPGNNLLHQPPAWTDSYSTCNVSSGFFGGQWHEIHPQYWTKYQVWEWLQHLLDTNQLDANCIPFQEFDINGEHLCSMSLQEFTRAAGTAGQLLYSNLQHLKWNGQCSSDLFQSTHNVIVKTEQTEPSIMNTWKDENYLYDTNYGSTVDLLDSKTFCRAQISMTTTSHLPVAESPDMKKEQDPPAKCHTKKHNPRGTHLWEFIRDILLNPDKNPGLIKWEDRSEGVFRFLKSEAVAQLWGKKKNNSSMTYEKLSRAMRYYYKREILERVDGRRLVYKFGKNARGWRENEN
The conditions noted are these: protein: recombinant; tags: N-terminal GST; dsDNA, one strand shown. The method in brief: as §1

Another test has as its target SPI1 (Homo sapiens, UniProt P17947 1-270). The conditions noted are these: protein: recombinant; tags: N-terminal GST; dsDNA, one strand shown. The method in brief: as §1
Another test deals with SPIB (Homo sapiens, UniProt Q01892 1-262). The conditions noted are these: protein: recombinant; tags: N-terminal GST; dsDNA, one strand shown. The method in brief: as §1
SPIB, sequence (Q01892 whole entry): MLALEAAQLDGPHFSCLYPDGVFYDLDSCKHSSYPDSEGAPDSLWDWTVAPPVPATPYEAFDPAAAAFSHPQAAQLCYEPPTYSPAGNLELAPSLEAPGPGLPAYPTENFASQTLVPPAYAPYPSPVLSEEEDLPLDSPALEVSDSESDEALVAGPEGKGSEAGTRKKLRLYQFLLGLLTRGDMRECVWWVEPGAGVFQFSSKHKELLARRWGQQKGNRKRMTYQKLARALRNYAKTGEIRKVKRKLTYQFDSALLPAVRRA
A further test deals with T6, ELK3 (Homo sapiens, UniProt P41970 1-407).
T6 sequence: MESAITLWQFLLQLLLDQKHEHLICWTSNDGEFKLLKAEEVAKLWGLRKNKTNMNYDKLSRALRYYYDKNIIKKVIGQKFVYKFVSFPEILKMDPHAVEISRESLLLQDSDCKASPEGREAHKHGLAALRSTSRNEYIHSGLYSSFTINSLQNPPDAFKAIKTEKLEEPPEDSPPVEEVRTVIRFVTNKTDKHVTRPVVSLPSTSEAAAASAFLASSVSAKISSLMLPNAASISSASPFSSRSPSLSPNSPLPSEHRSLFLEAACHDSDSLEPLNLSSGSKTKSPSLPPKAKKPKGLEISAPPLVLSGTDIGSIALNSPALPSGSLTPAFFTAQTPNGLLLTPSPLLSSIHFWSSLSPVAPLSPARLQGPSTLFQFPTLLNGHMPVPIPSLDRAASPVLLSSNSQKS
Conditions: protein: recombinant; tags: N-terminal GST; dsDNA, one strand shown. The method in brief: as §1

The next test deals with T7, FEV (Homo sapiens, UniProt Q99581 1-238).
T7 sequence: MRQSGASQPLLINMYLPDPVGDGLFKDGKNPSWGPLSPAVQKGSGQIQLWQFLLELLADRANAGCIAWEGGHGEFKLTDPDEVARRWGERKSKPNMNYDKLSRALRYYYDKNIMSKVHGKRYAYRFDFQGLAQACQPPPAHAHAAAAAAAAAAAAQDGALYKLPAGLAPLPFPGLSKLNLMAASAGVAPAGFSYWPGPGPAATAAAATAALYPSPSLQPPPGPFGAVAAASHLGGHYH
Conditions: protein: recombinant; tags: N-terminal GST; dsDNA, one strand shown. The method in brief:
as §1

The target of the next test is ETV5 (Homo sapiens, UniProt P41161 1-510). The conditions noted are these: protein: recombinant; tags: N-terminal GST; dsDNA, one strand shown. The method in brief: as §1
ETV5, sequence (P41161 whole entry): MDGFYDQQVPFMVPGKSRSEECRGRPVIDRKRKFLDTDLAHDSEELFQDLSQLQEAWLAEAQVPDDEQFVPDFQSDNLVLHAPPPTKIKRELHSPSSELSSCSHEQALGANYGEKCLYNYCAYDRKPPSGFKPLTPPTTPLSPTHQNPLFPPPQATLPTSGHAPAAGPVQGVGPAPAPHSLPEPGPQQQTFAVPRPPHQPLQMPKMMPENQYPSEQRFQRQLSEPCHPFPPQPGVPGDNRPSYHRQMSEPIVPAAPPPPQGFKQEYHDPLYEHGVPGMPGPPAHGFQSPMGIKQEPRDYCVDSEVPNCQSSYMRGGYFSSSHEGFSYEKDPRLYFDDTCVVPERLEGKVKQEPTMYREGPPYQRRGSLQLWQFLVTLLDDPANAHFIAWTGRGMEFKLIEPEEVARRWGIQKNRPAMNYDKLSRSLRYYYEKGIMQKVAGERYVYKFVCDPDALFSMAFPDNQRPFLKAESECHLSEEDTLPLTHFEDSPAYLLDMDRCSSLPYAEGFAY
The next test concerns the target HSF1 (Homo sapiens, UniProt Q00613 1-529). Conditions: protein: recombinant; tags: N-terminal GST; chain copies: 3; dsDNA, one strand shown. The method in brief:
as §1

The target in another test is T8, SPIC (Homo sapiens, UniProt Q8N5J4 1-248).
T8 sequence: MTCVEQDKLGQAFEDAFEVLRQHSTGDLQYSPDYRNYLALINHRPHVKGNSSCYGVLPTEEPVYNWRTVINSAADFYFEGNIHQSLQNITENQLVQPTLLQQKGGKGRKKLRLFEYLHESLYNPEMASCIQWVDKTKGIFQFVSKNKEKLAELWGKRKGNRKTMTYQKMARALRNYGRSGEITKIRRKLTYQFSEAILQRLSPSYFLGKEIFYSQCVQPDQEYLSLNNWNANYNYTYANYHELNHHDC
Conditions: protein: recombinant; tags: N-terminal GST; dsDNA, one strand shown. The method in brief: as §1

For a further test, the target named is ELF4 (Homo sapiens, UniProt Q99607 1-663). The conditions noted are these: protein: recombinant; tags: N-terminal GST; dsDNA, one strand shown. The method in brief:
as §1

The next test has as its target T9, ELK4 (Homo sapiens, UniProt P28324-2 1-405).
T9 sequence: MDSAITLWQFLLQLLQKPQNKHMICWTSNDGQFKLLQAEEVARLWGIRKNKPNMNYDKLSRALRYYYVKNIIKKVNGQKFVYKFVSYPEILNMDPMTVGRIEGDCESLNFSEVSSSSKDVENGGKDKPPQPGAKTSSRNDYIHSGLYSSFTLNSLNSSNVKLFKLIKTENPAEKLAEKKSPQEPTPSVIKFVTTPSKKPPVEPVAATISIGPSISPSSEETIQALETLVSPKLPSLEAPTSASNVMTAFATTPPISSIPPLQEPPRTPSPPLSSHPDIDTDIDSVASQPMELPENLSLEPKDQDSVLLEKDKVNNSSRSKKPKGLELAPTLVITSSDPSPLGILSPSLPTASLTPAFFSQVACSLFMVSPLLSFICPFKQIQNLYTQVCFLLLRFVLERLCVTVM
Conditions: protein: recombinant; tags: N-terminal GST; dsDNA, one strand shown. The method in brief: as §1

The target in a further test is T10, ETV2 (Homo sapiens, UniProt O00321 1-342).
T10 sequence: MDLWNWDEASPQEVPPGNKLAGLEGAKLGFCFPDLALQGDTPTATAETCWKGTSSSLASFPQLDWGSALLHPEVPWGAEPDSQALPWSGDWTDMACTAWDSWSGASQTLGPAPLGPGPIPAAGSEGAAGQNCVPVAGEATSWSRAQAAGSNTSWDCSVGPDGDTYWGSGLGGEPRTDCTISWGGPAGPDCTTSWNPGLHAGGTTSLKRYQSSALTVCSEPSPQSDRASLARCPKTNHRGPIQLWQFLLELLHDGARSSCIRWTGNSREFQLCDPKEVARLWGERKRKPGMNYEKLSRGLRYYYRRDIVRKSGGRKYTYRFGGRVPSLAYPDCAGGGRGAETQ
Conditions: protein: recombinant; tags: N-terminal GST; dsDNA, one strand shown. The method in brief:
as §1

Another test has as its target T11, ELF3 (Homo sapiens, UniProt P78545 1-371).
T11 sequence: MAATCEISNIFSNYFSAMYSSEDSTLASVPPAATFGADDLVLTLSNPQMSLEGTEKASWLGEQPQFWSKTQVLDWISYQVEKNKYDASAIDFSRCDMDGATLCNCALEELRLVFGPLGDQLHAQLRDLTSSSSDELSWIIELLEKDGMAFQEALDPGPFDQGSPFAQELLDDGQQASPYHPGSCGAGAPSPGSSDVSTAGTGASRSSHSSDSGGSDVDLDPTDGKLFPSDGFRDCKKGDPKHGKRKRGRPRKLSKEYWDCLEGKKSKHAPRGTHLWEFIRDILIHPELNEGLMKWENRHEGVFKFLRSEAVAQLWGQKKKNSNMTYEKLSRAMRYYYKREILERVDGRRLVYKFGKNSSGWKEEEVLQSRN
The conditions noted are these: protein: recombinant; tags: N-terminal GST; dsDNA, one strand shown. The method in brief:
as §1

Another test concerns the target CRX (Homo sapiens, UniProt O43186 1-299). Conditions: protein: recombinant; tags: N-terminal GST; dsDNA, one strand shown. The method in brief: as §1
The next test deals with ETV1 (Homo sapiens, UniProt P50549 1-477). The conditions noted are these: protein: recombinant; tags: N-terminal GST; dsDNA, one strand shown. The method in brief: as §1
ETV1, sequence (P50549 whole entry): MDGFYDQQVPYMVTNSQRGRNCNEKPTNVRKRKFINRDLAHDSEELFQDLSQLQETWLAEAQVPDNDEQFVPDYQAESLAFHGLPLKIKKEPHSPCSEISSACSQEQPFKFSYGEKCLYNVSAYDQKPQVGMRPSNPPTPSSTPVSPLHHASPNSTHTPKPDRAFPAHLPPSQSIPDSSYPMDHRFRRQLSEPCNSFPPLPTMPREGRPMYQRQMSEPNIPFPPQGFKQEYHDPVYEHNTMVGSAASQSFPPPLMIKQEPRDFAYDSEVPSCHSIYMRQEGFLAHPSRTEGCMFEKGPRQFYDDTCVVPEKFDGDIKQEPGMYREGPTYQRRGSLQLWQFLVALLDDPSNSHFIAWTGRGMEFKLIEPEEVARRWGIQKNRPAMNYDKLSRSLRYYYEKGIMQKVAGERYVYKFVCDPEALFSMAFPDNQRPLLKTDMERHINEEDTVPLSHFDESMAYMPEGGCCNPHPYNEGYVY

ELF4, sequence (Q99607 whole entry): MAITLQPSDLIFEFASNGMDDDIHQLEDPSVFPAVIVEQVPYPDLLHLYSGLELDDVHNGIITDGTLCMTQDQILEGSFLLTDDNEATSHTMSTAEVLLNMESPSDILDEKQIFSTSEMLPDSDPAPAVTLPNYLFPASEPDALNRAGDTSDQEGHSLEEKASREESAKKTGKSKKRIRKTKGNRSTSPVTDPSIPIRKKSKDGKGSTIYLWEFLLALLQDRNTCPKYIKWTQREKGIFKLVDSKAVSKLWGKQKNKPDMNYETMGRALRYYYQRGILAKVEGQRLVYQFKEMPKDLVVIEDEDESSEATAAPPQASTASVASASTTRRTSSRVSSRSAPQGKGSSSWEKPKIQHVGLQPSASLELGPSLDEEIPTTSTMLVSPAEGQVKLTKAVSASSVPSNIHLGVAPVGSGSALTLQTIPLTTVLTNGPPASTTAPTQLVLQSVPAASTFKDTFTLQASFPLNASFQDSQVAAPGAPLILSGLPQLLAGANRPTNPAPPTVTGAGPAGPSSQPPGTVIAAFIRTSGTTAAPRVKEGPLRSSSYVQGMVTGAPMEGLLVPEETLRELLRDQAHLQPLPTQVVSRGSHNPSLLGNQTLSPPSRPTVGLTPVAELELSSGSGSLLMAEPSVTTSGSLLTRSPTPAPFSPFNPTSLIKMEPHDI
CRX, sequence (O43186 whole entry): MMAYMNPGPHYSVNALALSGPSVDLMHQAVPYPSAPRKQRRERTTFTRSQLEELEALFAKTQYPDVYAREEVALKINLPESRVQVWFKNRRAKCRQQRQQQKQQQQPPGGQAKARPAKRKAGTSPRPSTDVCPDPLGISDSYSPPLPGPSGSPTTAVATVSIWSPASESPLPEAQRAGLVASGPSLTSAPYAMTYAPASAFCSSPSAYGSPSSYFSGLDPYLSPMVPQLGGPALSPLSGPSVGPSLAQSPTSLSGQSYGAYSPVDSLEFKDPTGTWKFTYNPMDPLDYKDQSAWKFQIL
HSF1, sequence (Q00613 whole entry): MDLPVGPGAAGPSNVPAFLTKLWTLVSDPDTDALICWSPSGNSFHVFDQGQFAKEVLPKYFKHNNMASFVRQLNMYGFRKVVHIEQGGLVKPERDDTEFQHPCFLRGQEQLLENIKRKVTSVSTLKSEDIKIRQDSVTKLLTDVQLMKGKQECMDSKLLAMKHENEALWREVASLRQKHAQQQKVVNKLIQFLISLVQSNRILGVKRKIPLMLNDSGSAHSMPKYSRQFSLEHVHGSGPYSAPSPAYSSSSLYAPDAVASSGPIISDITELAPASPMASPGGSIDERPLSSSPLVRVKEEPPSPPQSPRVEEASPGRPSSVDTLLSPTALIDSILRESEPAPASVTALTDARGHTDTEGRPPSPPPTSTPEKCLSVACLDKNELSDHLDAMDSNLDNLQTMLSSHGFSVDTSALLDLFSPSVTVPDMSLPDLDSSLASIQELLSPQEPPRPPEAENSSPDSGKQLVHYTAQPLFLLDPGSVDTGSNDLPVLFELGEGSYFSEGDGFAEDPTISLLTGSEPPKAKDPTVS

For CCTCGC, the binding signal was 1.53 fold enrichment (6-mer frequency, TF over GST control) with FLI1; 1.54 fold enrichment (6-mer frequency, TF over GST control) with ELK1; 1.43 fold enrichment (6-mer frequency, TF over GST control) with GABPA; 1.5 fold enrichment (6-mer frequency, TF over GST control) in the test with ERG; 1.37 fold enrichment (6-mer frequency, TF over GST control) in the test with ELF1; 1.42 fold enrichment (6-mer frequency, TF over GST control) with EHF. Besides, the binding signal with SPI1 was 1.39 fold enrichment (6-mer frequency, TF over GST control); with SPIB, 1.42 fold enrichment (6-mer frequency, TF over GST control); with ELK3, 1.26 fold enrichment (6-mer frequency, TF over GST control); in the test with FEV, 1.37 fold enrichment (6-mer frequency, TF over GST control); with ETV5, 1.51 fold enrichment (6-mer frequency, TF over GST control); with HSF1 it was 1.36 fold enrichment (6-mer frequency, TF over GST control). The binding signal with SPIC was 1.46 fold enrichment (6-mer frequency, TF over GST control); in the test with ELF4 it was 1.6 fold enrichment (6-mer frequency, TF over GST control); in the test with ELK4, 1.62 fold enrichment (6-mer frequency, TF over GST control); with ETV2 it was 1.6 fold enrichment (6-mer frequency, TF over GST control); with ELF3, 1.56 fold enrichment (6-mer frequency, TF over GST control); with CRX, 1.16 fold enrichment (6-mer frequency, TF over GST control). Moreover, the binding signal with ETV1 was 1.54 fold enrichment (6-mer frequency, TF over GST control).
